High-throughput results as filed in PubChem BioAssay.
An excerpt weighted towards active compounds, which were near 7.3% of everything screened.
SMN2 splice up: enhancers of SMN2 splice variant expression; 210,000 compounds, 2.8% hits; HEK293 SMN2-luciferase splicing reporter, luminescence, 30-36 h; Potency, µM (titrated, usually from 46.1 µM), without a hit: top-dose activity change, positive = activation, actives largely listed as activators; note: % of control where 0% means no effect; nearly all actives have a fitted effect of over 55% in size
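HEK293 cells carry an SMN2 […]–luciferase reporter in which exon 7 inclusion puts luciferase in frame. Cells were plated 10-12 h before compound addition, then incubated 30-36 h at 37C. ONE-Glo luminescence was read; sodium butyrate at 4.5 mM final served as control.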
uPA generation: blocks generation of uPA at the cell surface; cell surface uPA generation assay, qHTS; Potency, µM (series often up to 38.3 µM), for inactives: at the top dose activity change, negative = inhibition, usual class: inhibitors; 330,000 compounds, 0.31% hits; AID 540303; active = well fitted inhibition curve with a large enough effect; inconclusive = small, poorly fitted or top-dose-only effect; inactive = no such curve, though single readings can be large or run the other way; tested in mouse RAW 264.7 cells; note: % is set by controls: 0 for no effect and ±100 for the full control effect; nearly all actives have a fitted effect of over 55% in size
NPC1 prom act: activates the NPC1 promoter; Huh7 NPC1 promoter luciferase reporter, 24 h; Potency, µM (highest dose often 9.22 µM), without a hit: at the highest dose activation, hits mostly activators; 320,000 compounds, 2.4% hits; AID 485313; note: % of control where 0% means no effect; nearly all actives have a fitted effect of over 60% in size
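NPC1 promoter–luciferase Huh7 cells; 24 h compound; luminescence.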
Rab9 prom act: Rab9 promoter activation. Huh7 Rab9 promoter-luciferase reporter, luminescence, 24 h. Potency, µM (doses to about 9.22 µM), for inactives: at the top dose activation, negative = inhibition, actives largely listed as activators. 320,000 compounds, 2.8% hits. AID 485297; note: % of control where 0% means no effect; nearly all actives have a fitted effect of over 60% in size
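Steps: seed 1500 Huh7 Rab9-luc cells per well, rest 2 h at 37 °C; add compound in DMSO; incubate 24 h; add luciferase reagent, 10 min ambient; read luminescence.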
ELG1 genotox: genotoxicity induction in ELG1-luciferase HEK293T cells; HEK293T ELG1-luciferase reporter, luminescence, 16 h; Potency, µM (highest dose often 46 µM), for the others: at the highest dose activity change, positive = activation, hits mostly activators; 330,000 compounds, 1.3% hits; note: % of control where 0% means no effect; nearly all actives have a fitted effect of over 60% in size
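Luminescence read-out: rising ELG1-luciferase signal, reflecting elevated ELG1 protein under genetic stress, flags genotoxic compounds. Cells were treated for 16 hr at 37 °C before ONE-Glo detection.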
FLuc counter: counter-screen for miR-21 project: firefly luciferase inhibitors or activators. AID 588342. Potency, µM (titrated, usually from 57.5 µM), without a hit: at the top dose activity change, negative = inhibition, actives largely listed as inhibitors. purified FLuc, Km substrates, luminescence inhibition. P08659. 360,000 compounds, 6.9% hits;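 note: plate controls were vehicle for no effect and reference inhibitor for full effect; nearly all actives have a fitted effect of over 55% in size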
Target sequence (P08659 whole entry, looked up): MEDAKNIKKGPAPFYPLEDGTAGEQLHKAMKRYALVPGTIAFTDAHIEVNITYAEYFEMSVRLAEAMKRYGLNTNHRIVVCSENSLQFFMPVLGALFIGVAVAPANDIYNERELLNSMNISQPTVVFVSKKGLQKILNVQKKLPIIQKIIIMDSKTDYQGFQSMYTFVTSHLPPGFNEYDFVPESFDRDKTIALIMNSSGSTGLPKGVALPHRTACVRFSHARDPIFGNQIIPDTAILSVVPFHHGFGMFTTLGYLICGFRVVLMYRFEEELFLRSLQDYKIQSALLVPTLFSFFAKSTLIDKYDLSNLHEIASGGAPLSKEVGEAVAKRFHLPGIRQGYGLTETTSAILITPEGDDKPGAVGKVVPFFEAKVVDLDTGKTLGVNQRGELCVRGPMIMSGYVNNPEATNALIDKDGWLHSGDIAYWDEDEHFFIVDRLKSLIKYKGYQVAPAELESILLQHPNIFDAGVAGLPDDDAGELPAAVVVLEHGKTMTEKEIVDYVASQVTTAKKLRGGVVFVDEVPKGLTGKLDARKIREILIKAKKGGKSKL
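Purified P. pyralis luciferase (10nM final) with 10uM D-luciferin and 10uM ATP (Km levels) in 50mM Tris acetate pH 7.5, 10mM Mg acetate, 0.01% Tween-20, 0.05% BSA; qHTS 6-point titration, ~60 µM downward; luminescence read.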
Starred values were filed as active, the others as inactive; ? = inconclusive; / = not tested or not shown; [ ] = another dose, or the depositor's remark. Unless noted, calls come from the whole dose curve; as a rule, active = well fitted curve in the direction sought with a large enough effect; inconclusive = small, poorly fitted or top-dose-only effect, or another doubt; inactive = no such curve, though single readings can be large; an effect the other way counts as inactive or inconclusive. Potency is the fitted concentration of half-maximal effect.

SMILES | SMN2 splice up | uPA generation | NPC1 prom act | Rab9 prom act | ELG1 genotox | FLuc counter
Cn1ncc([N+](=O)[O-])c1C(=O)Nc1ccc2c(c1)OCCO2 | -10.8% | -0.6% | -0.4% | 2.4% | 9.0% | ?
Cc1nc2cccnc2n1C1CCN(C(=O)Nc2ccc(Cl)cc2)CC1 | / | / | / | / | / | -3.8%
COc1cc(/C=C2/SC(=S)N(CC3CCCO3)C2=O)ccc1O (stereo not given) | 4.3% | -3.3% | -0.7% | -2.7% | 16.0% | 10.7µM*
Cc1ccc(NC(=S)NC(=O)C2CC2)c(C)c1 | / | -0.6% | ? | ? | 20.6µM* | 15.1µM*
Nc1ccc2nc(SCC(=O)c3ccccc3)sc2c1 | / | 0.1% | 0.8% | 10.9% | 21.1% | ?
COC(=O)c1c(C)[nH]c(C(=O)/C=C/c2ccccc2)c1C | 2.24µM* | -0.3% | 2.24µM* | 1.41µM* | 11.6µM* | 0.477µM*
O=C(NNc1ccc([N+](=O)[O-])cc1)Nc1ccccc1 | / | ? | 3.0% | -0.5% | 3.2% | 21.3µM*
CCc1ccc(/C=C/C(=O)C2C(=O)c3ccccc3C2=O)cc1 | ? | -45.7% | ? | ? | 0.8% | 0.426µM*
Cc1ccc(N(C)C(=O)C2CCCN(c3ncnc4c3nc3n4CCCCC3)C2)cc1C (stereo not given) | / | / | / | / | / | -13.6%
CN(Cc1nc(-c2cccs2)no1)CC1COCCO1 (stereo not given) | / | 5.9% | ? | ? | ? | ?
COc1ccc(CNC(=S)N/N=C(/C)c2ccccc2)cc1 | / | -4.5% | ? | ? | 18.3µM* | 7.57µM*
O=C(OCc1ccccc1)c1ccccc1 | -17.5% | 10.1% | / | / | / | /
CC(=O)c1cccc(OCc2cc(C(=O)NCCC3=CCCCC3)no2)c1 | / | -0.2% | 2.51µM* | ? | ? | 9.53µM*
O=C(COc1ccc([N+](=O)[O-])cc1)Nc1nc2c(s1)CCCC2 | / | / | / | / | / | -6.1%
COc1ccc(C(=O)c2ccsc2N)cc1 | / | -3.3% | 3.55µM* | ? | ? | 16.9µM*
COc1cc(SC)ccc1C(=O)OCC(=O)NC1CCCC1 | -3.6% | -2.4% | 1.1% | ? | ? | 23.9µM*
N=C1/C(=C\c2ccc(-c3cc(Cl)cc(Cl)c3)o2)C(=O)N=C2SC=C(c3ccccc3)N12 | -16.9% | -7.3% | 0.4% | -0.1% | -3.8% | 9.3%
CC(=O)N1CCN(c2ccc(NC(=O)c3ccco3)cc2Cl)CC1 | / | 2.6% | 1.3% | 30.0% | ? | ?
Cc1cc(C)c2c(N)c(C(=O)Nc3ccccc3F)sc2n1 | / | -1.8% | 1.78µM* | 2.24µM* | ? | /
CN(C)c1ccc(/C=C2\C(=O)Nc3ccccc32)cc1 | 3.16µM* | / | 1.46µM* | 3.66µM* | / | /
O=C(Cn1c(=O)n(CCCS(=O)(=O)C2CCCCC2)c(=O)c2ccccc21)Nc1ccc(F)c(Cl)c1 | -10.3% | / | / | / | / | -0.6%
COc1ccc(/C=C/c2ccncc2)cc1OC | 10µM* | -12.5% | 0.1% | 3.6% | 23.1µM* | ?
Cc1ccc(SCc2ccc(C(=O)Nc3ccccc3C(=O)NC(C)C)cc2)cc1 | / | 2.4% | 1.9% | -1.0% | 9.8% | 3.4%
Nc1ccccc1-c1nc2ccccc2[nH]1 | ? | -3.5% | 3.98µM* | 6.31µM* | 10.3µM* | 12µM*
O=C(N/C=C/c1ccccc1)c1ccccc1 | / | ? | 1.12µM* | 1.26µM* | ? | 2.13µM*
SMILES | SMN2 splice up | uPA generation | NPC1 prom act | Rab9 prom act | ELG1 genotox | FLuc counter
CC(C)(Oc1ccc(CCNC(=O)c2ccc(-c3ccc(Cl)cc3)o2)cc1)C(=O)O | -5.5% | -1.7% | -1.7% | 1.2% | -5.6% | 23.9µM*
N#C/C(=C\c1ccc(O)c(O)c1)C(=O)NCCCc1ccccc1 | -54.9% | 3.55µM* | -19.1%[46.1 µM] | -35.3%[46.1 µM] | 11.8% | ?
C/C(CC(=O)N1CCN(C=O)CC1)=N\NC(=O)c1ccc([N+](=O)[O-])cc1 | / | 11.4% | -0.2% | -6.2% | 6.2% | ?
Cc1cc(NC(=O)C2CC2)n(-c2nc3ccccc3s2)n1 | 0.1% | -3.7% | -0.7% | 18.2% | 7.5% | 15.1µM*
COc1ccc(C(=O)n2c(SC)nc3cc4c(cc32)OCCO4)cc1 | 9.3% | -18.4% | 17.2% | 28.8% | ? | 19µM*
COc1ccc(-c2nsc3c(N4CCN(S(=O)(=O)c5ccccc5)CC4)ncnc23)cc1 | -18.4% | / | -3.4% | -7.7% | 4.1% | -0.5%
COc1ccc2c(n1)Sc1nc3ccccc3nc1N2 | / | -0.1% | ? | 2.24µM* | 8.2µM* | 2.13µM*
CN1CCN(C(=S)c2ccc(-c3cccc(Cl)c3Cl)o2)CC1 | / | -3.8% | ? | ? | ? | 4.78µM*
Brc1ccccc1-n1nnc(-c2cccnc2)n1 | / | -13.7% | ? | ? | 10.1% | 16.9µM*
Cc1ccc(C2=NNC(C(O)C(O)C(O)CO)S2)cc1 (stereo not given) | -15.9% | 2.0% | 18.0% | 24.3% | ? | 15.1µM*
CCc1nc(Nc2cccc(O)c2)c2oc3ccccc3c2n1 | / | -10.6% | 12.2% | 1.5% | -10.0% | 19µM*
O=C1CN(C(=O)Nc2ccccc2Cl)C(c2ccccc2)c2c(sc3c2CCCC3)N1 (stereo not given) | / | / | / | / | / | -11.8%
COC(=O)c1ccc(CSC2=NCCS2)cc1 | 17.8µM* | 3.9% | ? | ? | ? | ?
Cc1cc(C(=O)COc2ncnc3sccc23)c(C)n1C | 11.2µM* | -1.5% | ? | ? | 18.4µM* | 16.9µM*
Cc1cc(C(=O)CSc2n[nH]c(N)n2)c(C)n1-c1ccccc1 | 11.2µM* | / | 2.51µM* | ? | 4.47µM* | 6.01µM*
COc1cccc(Nc2nnc(SCC(=O)N3CCOCC3)s2)c1 | -7.7% | -14.7% | 11.9% | 15.0% | 13.6% | 19µM*
CCCCn1c(N)c(N(CCC(C)C)C(=O)CSc2nncn2-c2ccccc2)c(=O)[nH]c1=O | / | 16.8% | 0.2% | -1.7% | -4.8% | 2.3%
COc1ccc(C(=O)/C=C2/C(=O)Nc3ccccc32)cc1 | / | ? | 3.1% | -0.2% | ? | 2.39µM*
Cc1ccc(OCC(=O)Nc2cccc(S(=O)(=O)NC3=NCCCCC3)c2)cc1C | / | ? | -0.3% | -0.7% | -4.9% | 15.1µM*
Cc1cc(N2Cc3ccccc3C2)ccc1C=O | / | -19.3% | ? | 0.316µM* | 5.8µM* | 6.75µM*
COc1ccc(C(=O)c2sc(Nc3ccccc3)nc2C)cc1 | / | 2.5% | 1.1% | -4.4% | -0.4% | ?
COc1cccc(C(=O)Nc2ccc3c(c2)OCO3)c1OC | / | -1.6% | 1.41µM* | 1.58µM* | ? | 9.53µM*
O=C1/C(=C/c2cccnc2)SC(=S)N1CC1CCCO1 (stereo not given) | -3.2% | -12.8% | -5.2% | -4.6% | -4.3% | ?
